The whole screen tested about 31,000 sequences, of which about 1,400 (4.5%) were called active. Only a selection was taken, and actives are over-represented in it overall. Unmarked numbers belong to inactive results.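 The calls were made as follows: active = median seed-adjusted z-score above 1 or below -1; inactive = the rest.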

The assay is described as follows: Novel Modifiers of Survival Motor Neuron (SMN) Protein: Gene Identification via Genome-wide siRNA Screen.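 Also: luminescence tracks full-length SMN protein made from the SMN2 reporter.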 The settings on record: HEK293T SMN2-luciferase reporter, siRNA knockdown, 72 h; actives lie on both sides. The method in brief: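 Luciferase signal, proportional to full-length SMN made from an SMN2 cDNA reporter in stable HEK293T cells, was read 72 h after siRNA reverse transfection. Values were expressed as MAD scores after non-targeting-control normalization and log10 conversion; seed analysis flagged off-targets.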
For the sequence GGUAUGGAUUGAUGCCGCATT against SLC6A2, the median seed-adjusted z-score is 0.

Regarding GAAGAAUACAAACAGCAAUTT against CRCP, the median seed-adjusted z-score is 0. Under GCUUUAUAAGUGUAGCGAATT against ZNF749 stands 0.911; under AGGUUUCAGUGGUUUGGAUTT against COL1A1, 0; under UACUGUCUCUAGUCUUUUUTT against SEC11B, 1.04 (active). As to GGCUAACUAUUUUGUCAGATT against ABHD7, the median seed-adjusted z-score is -0.301. Take GAAUCAACUUUGCCGUGUUTT against SHMT2: the median seed-adjusted z-score was -0.0453. Under GUAAAUCACCGGCUACAAATT against ITGA3 stands 0; under CCACUAAAGGAUCAACGUATT against PHKB, -0.142. Then GGAAGAUCAUAGAAGUUGATT against SLC1A1, with 0.0967. Then CCCUUUUCUUUAUCCCUGATT against IL9R, with -1.33 (active); and GGCUUCAUAUCUAGACUAATT against APOBEC3A, with 0.467; and GGACAGAUCUGCAAAGAGATT against CETP, with 0. As for AGAUCAACCCAGAUAACUATT against INCENP, the median seed-adjusted z-score is -0.339. Then CGGCAACUUCAAUAACAGUTT against LPHN1, with -1.03 (active); and GUAUCAGCAUUGAUAGAUATT against GPR21, with 0.246; and GGAGGUGACCUUCCAGGAATT against RAB17, with 0.473. Under GGAAUUCGAGGAUUAUGCATT against HIAT1 stands -0.0612; under GUACCUUGAGAAGAAAUUUTT against ACCN1, -0.325. Then AUUCAUCUCAUAAACAAAATT against BATF2, with 0.714.

Turning to CAGUGAAUAUGGAACCGGATT against CHD3, the median seed-adjusted z-score was 0.589. Then GAACUAUAUUCUUCUGUGATT against CDH1, with -0.24. With GGAUUGAGCGCAUCAAGGUTT against GNG7, the median seed-adjusted z-score is -0.205.

Consider GAUUUUCACUUGCAACUCATT against PDP2, for which the median seed-adjusted z-score was -0.0726. Take GUAAUGUUCUUAAACGAAUTT against PPP2R5C: the median seed-adjusted z-score is 1.14 (active). For GGAGCUCUGUUGUGGAGAATT against FCGRT, the median seed-adjusted z-score was -0.00396. Under GCAGGUUCCUUAUCUGUCATT against BIRC5 stands 0.0236; under GGAACACCUUUAGUCAUGATT against ZNF790, 0.245. Then GCUUUGACCGUGUCCGAAATT against STT3A, with 0; and GAGUUUAAGCGCAAGCAUATT against HSPA8, with 0.462; and CAUAUAUGAUUGCAUCAAATT against ACTL6A, with 1.11 (active). Under GCAUCGCAGUGCUAAACAUTT against DGKA stands -1.36 (active). Regarding CCAUCAACACUGAAUUGCATT against SEC22B, the median seed-adjusted z-score was -0.106. Then GUCUCAAUCUAAUAAGGAATT against TTLL1, with 0.322; and CUCCUGCCUUGAGCCCUUATT against GFRA4, with -1.59 (active); and GAACUUUCCUGUUACCUUUTT against CD81, with 0.

GACUCUCUGAGGUAGAAAATT against EPN3: the median seed-adjusted z-score was 0.184. As for GCAACUACGUGACUCGCUATT against SMUG1, the median seed-adjusted z-score was -1.38 (active). Then CCAUCGUCAACAUACGGAATT against TRIT1, with 0.794.

Take GCGUUGACCAAGACUCAUATT against TP53BP2: the median seed-adjusted z-score is 0.157.

With AAGAGAUUUUUGUAACUGATT against BCL2L14, the median seed-adjusted z-score was -0.859.

Turning to AGACCUUCGUGGAAAAAUATT against CDC37, the median seed-adjusted z-score was 0. Under GCAUGUCCAAUGUUCCAUATT against ACAT1 stands -0.848; under GGGUGCACCAGAAACAUUATT against VEZF1, 0.974.

On to ACUCCUACAUGUACAUUCUTT against KCNE3, for which the median seed-adjusted z-score is -1.33 (active). Then GGAUGAACCCAAUCCCAAUTT against UBE2A, with 0.306; and GGCUCUUAAUAUUCGAAUATT against GPR22, with 0.705. Under GCGUGGAACCGGACAUCAATT against TPSD1 stands 0.0848. Under CCUGCCCAAUGUGACCUUUTT against MRC2 stands -1.34 (active); under CAACAAGUGUCUAAAUGUUTT against GNG11, 0.00609. As for CACCCUAAUGGAUACAGCUTT against NTSR2, the median seed-adjusted z-score is -0.125.

On to GAAUUUGCGAUGUACUUAATT against CSNK1A1, for which the median seed-adjusted z-score is -0.608. Under GCAUCGUGGUGUCAAGUCATT against ZBTB12 stands 0.0993; under CGGUAAAUGUCACUCGUGATT against PRKG1, 0. Then AGGCAAAGACGGAACAACATT against TRIM69, with 0.214; and GCACCUAUGAGGAAAAUGATT against LAMB2, with 1.12 (active); and AGGACCAAAUGUCAAUUUATT against IL1RN, with 0.283.

For AGAUUACGUUGAAGAACGATT against GNGT1, the median seed-adjusted z-score was -0.0382. Then GCAGCAUACAGGAAUACCATT against ATRNL1, with -0.142. Under GCAGAGACCUACAAAAAGATT against RCN3 stands -2.44 (active); under GACCUGAUGUGGACCCAGATT against MIOX, 0.14; under CCACCAAAGUUCACCCUGATT against LMNA, -0.409.

Consider CCCUCUCACCAUUACUUCATT against CRYAB, for which the median seed-adjusted z-score was 0.354. GCGGGACAGAAGUUAGAUATT against HCCS: the median seed-adjusted z-score was 0.00254. On to GAUGCAAACUAGUCCUGAATT against MLC1, for which the median seed-adjusted z-score was -0.284. Under GGUAGACUGUCAUCGUGAATT against RAD50 stands 0.266.

For the sequence GGUACUCGGUGGAAACCAATT against CNKSR3, the median seed-adjusted z-score was 0.

With GGAUCAUCAUGGAAUUGUATT against PTK2B, the median seed-adjusted z-score was 1.71 (active). Then GUUACGACCUGGAAGAUUATT against SPATA5L1, with 0.252; and GCAGCAUGAGAAUGUCAAATT against GPD1, with 0.558. On to GCAAGCAGGUUAUCAACGATT against FLII, for which the median seed-adjusted z-score was -0.353.

For GUACAAUACAAACACUUAATT against ORC4L, the median seed-adjusted z-score is -0.286. As to GCUUUGAGGAAAAUCCGAATT against SLC26A3, the median seed-adjusted z-score was -0.506. Under GGUCCAAGCUGAUUACCCUTT against UNC13A stands -2.1 (active); under CCACAUCUCAAGUCCACUUTT against PPP1R1A, -0.529; under GGUCCAUGGUGGAAGACGATT against MAL, 0.0733.

GGACUACAAAGGUUCUCGATT against CDH18: the median seed-adjusted z-score is 0.21. Under CGGGAUUUAUAGGCAAUGATT against RNASEH1 stands -0.0205; under GGAGAAGAUACAAAGCGCATT against MED21, -1.3 (active). On to CCCUAAAUGUAUCUCGGAATT against GRIN3A, for which the median seed-adjusted z-score was 0.241. Under GGCUCAUUUUCGCCCUGUATT against CHP2 stands 0.364; under GAGGAACAGGAAUAACAUUTT against GCG, -1.18 (active); under GAAGGAUUAGAAACCGCAATT against RNF144, 0.0938. In the case of GUACAAUCGUUGACAAUGATT against PPEF1, the median seed-adjusted z-score was -0.58.

As for GGUUCGAGGUAAACCCUAATT against CTPS2, the median seed-adjusted z-score is 1.08 (active). With GAGUCUGAAGGAUACUAUUTT against PGAM1, the median seed-adjusted z-score was -0.234. Then UGACCCAGAUUAUCGCCGATT against POLR2I, with -3.27 (active). Under CCAAGGAGUCGUCUACUUUTT against B3GAT3 stands -0.00603. Under CCGUGUCUUCAGGAACGAATT against CYB561 stands 0.

Turning to CCCACUACAGAAGACUUAUTT against SLC4A1, the median seed-adjusted z-score was -0.861. Then CUAUUAGGUUGACCAAUAATT against OSGEPL1, with -0.708.

GCAGAAUACCUGUUUCAAATT against TERF1: the median seed-adjusted z-score is 0.0114. Then CGGAUUCCAGGAAUGCUAATT against EIF5B, with 1.68 (active); and CCAAGUUUAUAUCAUAUUATT against GNG4, with -0.188.

Regarding ACUUCAUGAUGGAUAUCCATT against KCNN4, the median seed-adjusted z-score is 0.00864. Then GCCCUGAUUUGUGCAAUGATT against PPP1R16B, with -0.892; and CAGUAUACCAUCUAACAGATT against CNTN1, with -0.796.

For the sequence CUAUGAGGAAUGUCGCAGATT against XPO1, the median seed-adjusted z-score was 1.12 (active). As to GGAGAGGAUUAUUUCCGCATT against SDR9C7, the median seed-adjusted z-score was 0.

In the case of GCUACUAUGCUGAAGAUCATT against CDH18, the median seed-adjusted z-score is 0.21.

As for GCUGUUAAGUAUGCCCUUATT against AKR1A1, the median seed-adjusted z-score is -0.255. Regarding CCUUUGAGAUGGAAGCCUATT against ACY3, the median seed-adjusted z-score is 0.568. As for CGACUCCGGAGGAUUGAAATT against GSX2, the median seed-adjusted z-score was -0.621. Take GCUUCUUAGCUGAGGAAAATT against RDH11: the median seed-adjusted z-score is -0.241. Turning to AGAACUUUGUGCACCGUGATT against ZAP70, the median seed-adjusted z-score was -0.674. Then CAAUAGGAUUAUCAUGAGATT against MRS2, with 1.38 (active); and CAAACAAUAUGAGAGUGUUTT against IL7, with 0.253. On to GAAUAUAUCUAAAUCGCAUTT against RORA, for which the median seed-adjusted z-score is -0.144.

(Values after PubChem BioAssay AID1347426 (Functional Genomics Laboratory (NCATS/FGL), 2020).)
